Among the data in ChEMBL document CHEMBL3433997, “St. Jude Leishmania screening dataset” (2016) are inhibition values, retold here.

The inhibition is the change of the read-out against control, counted positive when it falls.

Where “and” joins values, the source holds several entries; their conditions need not be identical. Equal values may be shown once.

The first assay has as its target Hexose transporter 1 (Plasmodium falciparum) (UniProt O97467). Description: ST_JUDE_LEISH: Cytotoxicity at 2uM final concentration against transgenic Leishmania Mexicana promastigotes LmPfHT that are glucose transport deficient and complemented with the Plasmodium falciparum hexose transporter. Activity is measured by DNA content using SYBR green in vitro. The class given is functional.
Take `Fc1ccc2[nH]cc(CCN3CCC(CNCc4ccccc4)CC3)c2c1`: the inhibition is 5.46%.
Same read-out and setting: under `CN1CC=C(c2c[nH]c3ccc(Oc4ccccc4)cc23)CC1` stands 6.03%; under `Cn1nc(-c2ccc(S(=O)(=O)NC3CCC(CN4CCC(c5c[nH]c6ccccc56)CC4)CC3)s2)cc1C(F)(F)F` (stereo not drawn), 4.54% and 4.39%.
For `O=C(NC1CCN(CC2(c3ccc(Cl)cc3)CCC2)CC1)c1cscn1`, the inhibition was -2.56%.
On to `CNC(=O)c1ccc2[nH]cc(C3CCN(CC4CCC(NC(=O)/C=C/c5ccccc5Cl)CC4)CC3)c2c1` (stereo not drawn), for which the inhibition was 9.61%.
On the same count and under the same terms, under `COc1cccc(/C=C/C(=O)NC2CCC(CN3CCC(c4c[nH]c5ccccc45)CC3)CC2)c1` (stereo not drawn) stands -0.63% and -2.74%; under `CCCCCSc1cc(O)c(C(CNC)C(C)C)cc1OC` (stereo not drawn), -1.89%.
On to `O=C(Nc1ccccc1C(F)(F)F)NC1CCC(CN2CCC(c3c[nH]c4ccccc34)CC2)CC1` (stereo not drawn), for which the inhibition was 4.94% and 7.06%.
On to `Cc1cc(NC(=O)[C@@H](Nc2ccc(C#N)c3ccccc23)C2CCCCC2)ccc1F`, for which the inhibition was -0.16%.
Regarding `c1ccc(C(OCCC2CCN(Cc3cccnc3)CC2)c2ccccc2)cc1`, the inhibition amounted to 0.06%.
For `CC(=O)Nc1ccc(CN2CCC(N(C)c3ccc(NC(=O)c4cccc(C)c4)cc3)CC2)cc1`, the inhibition worked out at 10.9%.
Still for that read-out and setting: then `N#Cc1c(F)cc(N2CCC(NCC[C@H](N)Cc3ccc(F)c(F)c3)CC2)cc1F`, with 3.63%.
Same read-out and setting: then `Cc1cc(NC(=O)[C@H](CC(C)C)Nc2ccc(C#N)c3ccccc23)ccc1F`, with 2.4%; and `CC[C@H]1CN2CC[C@@H]1C[C@H]2[C@H](O)c1cc(N2CCC(O)(c3ccccc3)CC2)nc2ccc(OC)cc12`, with 4.26%.
As for `Cc1ccc(CC(C)NCC(O)c2cccc([N+](=O)[O-])c2)cc1` (stereo not drawn), the inhibition was -0.33%.
Regarding `Cc1ccc(/C=C/C(=O)NC2CCC(CN3CCC(c4c[nH]c5ccccc45)CC3)CC2)cc1C` (stereo not drawn), the inhibition is 3.35% and 0.58%.
Same read-out and setting: under `CSc1nccc(-c2ccc(S(=O)(=O)NC3CCC(CN4CCC(c5c[nH]c6ccccc56)CC4)CC3)s2)n1` (stereo not drawn) stands 0.65% and 1.79%.
For `CNCCN(C)C(=O)Oc1c(Br)c(C)nc(C)c1-c1ccc(Oc2ccc(OC(F)(F)F)cc2)cc1`, the inhibition is 3.16%.
On to `Oc1ccc2[nH]cc(C3=CCN(CCc4ccccc4)CC3)c2c1`, for which the inhibition was 18.1%.
`CC[C@H]1CN2CC[C@@H]1C[C@@H]2[C@@H](O)c1cc(-c2ccc(F)cc2)nc2ccc(OC)cc12`: the inhibition came out at 3.07%.
Regarding `CC(Cc1ccc(SC(C)(C)C)cc1)NCC(O)c1cccc(Cl)c1` (stereo not drawn), the inhibition is -2.57%.
As for `CC(C)CNCc1ccc(-c2cccc(CN(C(=O)CCC3CCCC3)C3CCN(Cc4ccccc4)CC3)c2)cc1`, the inhibition was determined as 12.3%.
For `O=C(/C=C/c1ccc(Cl)c(Cl)c1)NC1CCC(CN2CCC(c3c[nH]c4cc(O)ccc34)CC2)CC1` (stereo not drawn), the inhibition was found to be 0.88%.
Still for that read-out and setting: then `O=C(NC1CCC(CN2CCC(c3c[nH]c4ccccc34)CC2)CC1)c1[nH]c(=O)[nH]c(=O)c1F` (stereo not drawn), with 0.08%.
On the same count and under the same terms, under `O=C(CCCCCc1ccccc1)NC1CCC(CN2CCC(c3c[nH]c4ccccc34)CC2)CC1` (stereo not drawn) stands -3.78%; under `CN(c1cc(NC(=O)c2cccs2)ccn1)C1CCN(Cc2ccccc2)CC1`, 3.13%.
Same read-out and setting: then `CC(C)CCNC(=O)c1cc(C(=O)c2cc(F)ccc2O)cn(CCC(C)C)c1=O`, with 2.53%; and `Cn1c(C2CC3CCC(C2)N3CC2CCC(NC(=O)/C=C/c3ccc(Cl)c(Cl)c3)CC2)nc2ccccc21` (stereo not drawn), with 3.19%.
Turning to `CC(C)CNCc1ccc(-c2ccc(CN(C(=O)Nc3ccccc3)C3CCN(Cc4ccccc4)CC3)cc2)cc1`, the inhibition amounted to 2.41%.
Turning to `S=C(Nc1ccc2c(c1)OCCO2)NC1CCC(CN2CCC(c3c[nH]c4ccccc34)CC2)CC1` (stereo not drawn), the inhibition is -3.08% and -1.27%.
As to `CCOc1ccc(CN(CCc2ccc3c(c2)OCO3)Cc2cc(OC)ccc2O)cc1`, the inhibition was 4.01%.
In the case of `CC(C)n1ncc2c(C(=O)Nc3ccc(C#N)c(Cl)c3)cc(C3CC3)nc21`, the inhibition worked out at 1.01%.
Turning to `Cc1nc(-c2ccc(-c3ccc(C(=O)Nc4ccc5c(c4)C4(CCNCC4)CO5)cc3)c(C)c2)no1`, the inhibition stood at 5.12%.
On the same count and under the same terms, under `COc1ccc2[nH]cc(C3CCN(Cc4ccc(NC(=O)c5ccc(-c6ccccc6)cc5)cc4)CC3)c2c1` stands 2.27%; under `OC(CNC12CC3CC(CC(C3)C1)C2)c1cccc(C(F)(F)F)c1` (stereo not drawn), -1.19%.
With `N#Cc1ccc(N(CC(=O)NCCc2ccccc2)CC2CC2)c2ccccc12`, the inhibition amounted to 0.73%.
Still for that read-out and setting: under `CC(Cc1ccc(NC(=O)[C@@H](C)NCCc2cccc(Cl)c2)cc1)NCCc1cccc(Cl)c1` (stereo partly drawn) stands 2.55%; under `COc1cccc(C(=O)C2CC2CN2CC=C(c3c[nH]c4cccc(Br)c34)CC2)c1` (stereo not drawn), 1.08%; under `O=C(NC1CCC(CN2CCC(c3c[nH]c4ccccc34)CC2)CC1)C1(O)c2ccccc2-c2ccccc21` (stereo not drawn), 2.05%.

The next assay deals with Glucose transporter (Leishmania mexicana) (UniProt O61059). Description: ST_JUDE_LEISH: Cytotoxicity at 2uM final concentration against transgenic Leishmania Mexicana promastigotes LmGT2 that are glucose transport deficient and complemented with the L. Mexicana glucose transporter 2. Activity is measured by DNA content using SYBR green in vitro. The class given is functional.
For the compound `Fc1ccc2[nH]cc(CCN3CCC(CNCc4ccccc4)CC3)c2c1`, the inhibition amounted to 1.2%.
The same measure, in the same setting: then `CN1CC=C(c2c[nH]c3ccc(Oc4ccccc4)cc23)CC1`, with 3.03%; and `Cn1nc(-c2ccc(S(=O)(=O)NC3CCC(CN4CCC(c5c[nH]c6ccccc56)CC4)CC3)s2)cc1C(F)(F)F` (stereo not drawn), with 1.24% and 0.16%; and `O=C(NC1CCN(CC2(c3ccc(Cl)cc3)CCC2)CC1)c1cscn1`, with 0.83%.
For the compound `CNC(=O)c1ccc2[nH]cc(C3CCN(CC4CCC(NC(=O)/C=C/c5ccccc5Cl)CC4)CC3)c2c1` (stereo not drawn), the inhibition was 8.45%.
On the same count and under the same terms, under `COc1cccc(/C=C/C(=O)NC2CCC(CN3CCC(c4c[nH]c5ccccc45)CC3)CC2)c1` (stereo not drawn) stands 3.07% and -2.7%.
Same read-out and setting: under `CCCCCSc1cc(O)c(C(CNC)C(C)C)cc1OC` (stereo not drawn) stands -2.39%.
Take `O=C(Nc1ccccc1C(F)(F)F)NC1CCC(CN2CCC(c3c[nH]c4ccccc34)CC2)CC1` (stereo not drawn): the inhibition is 2.99% and -1.24%.
Consider `Cc1cc(NC(=O)[C@@H](Nc2ccc(C#N)c3ccccc23)C2CCCCC2)ccc1F`, for which the inhibition is -0.25%.
On the same count and under the same terms, under `c1ccc(C(OCCC2CCN(Cc3cccnc3)CC2)c2ccccc2)cc1` stands 0.26%.
For the compound `CC(=O)Nc1ccc(CN2CCC(N(C)c3ccc(NC(=O)c4cccc(C)c4)cc3)CC2)cc1`, the inhibition is 9.57%.
For `N#Cc1c(F)cc(N2CCC(NCC[C@H](N)Cc3ccc(F)c(F)c3)CC2)cc1F`, the inhibition was determined as 2.33%.
For `Cc1cc(NC(=O)[C@H](CC(C)C)Nc2ccc(C#N)c3ccccc23)ccc1F`, the inhibition is -0.16%.
`CC[C@H]1CN2CC[C@@H]1C[C@H]2[C@H](O)c1cc(N2CCC(O)(c3ccccc3)CC2)nc2ccc(OC)cc12`: the inhibition came out at 1.87%.
Consider `Cc1ccc(CC(C)NCC(O)c2cccc([N+](=O)[O-])c2)cc1` (stereo not drawn), for which the inhibition worked out at 1.06%.
In the case of `Cc1ccc(/C=C/C(=O)NC2CCC(CN3CCC(c4c[nH]c5ccccc45)CC3)CC2)cc1C` (stereo not drawn), the inhibition is -0.3% and -2.39%.
`CSc1nccc(-c2ccc(S(=O)(=O)NC3CCC(CN4CCC(c5c[nH]c6ccccc56)CC4)CC3)s2)n1` (stereo not drawn): the inhibition is 2.7% and 0.3%.
For the compound `CNCCN(C)C(=O)Oc1c(Br)c(C)nc(C)c1-c1ccc(Oc2ccc(OC(F)(F)F)cc2)cc1`, the inhibition amounted to 5.59%.
As for `Oc1ccc2[nH]cc(C3=CCN(CCc4ccccc4)CC3)c2c1`, the inhibition was 13.4%.
Regarding `CC[C@H]1CN2CC[C@@H]1C[C@@H]2[C@@H](O)c1cc(-c2ccc(F)cc2)nc2ccc(OC)cc12`, the inhibition came to 5.29%.
With `CC(Cc1ccc(SC(C)(C)C)cc1)NCC(O)c1cccc(Cl)c1` (stereo not drawn), the inhibition was -0.72%.
On the same count and under the same terms, then `CC(C)CNCc1ccc(-c2cccc(CN(C(=O)CCC3CCCC3)C3CCN(Cc4ccccc4)CC3)c2)cc1`, with 10.7%; and `O=C(/C=C/c1ccc(Cl)c(Cl)c1)NC1CCC(CN2CCC(c3c[nH]c4cc(O)ccc34)CC2)CC1` (stereo not drawn), with -0.33%.
`O=C(NC1CCC(CN2CCC(c3c[nH]c4ccccc34)CC2)CC1)c1[nH]c(=O)[nH]c(=O)c1F` (stereo not drawn): the inhibition was -0.11%.
For `O=C(CCCCCc1ccccc1)NC1CCC(CN2CCC(c3c[nH]c4ccccc34)CC2)CC1` (stereo not drawn), the inhibition was -1.29%.
Take `CN(c1cc(NC(=O)c2cccs2)ccn1)C1CCN(Cc2ccccc2)CC1`: the inhibition was determined as 2.09%.
Take `CC(C)CCNC(=O)c1cc(C(=O)c2cc(F)ccc2O)cn(CCC(C)C)c1=O`: the inhibition amounted to 6.46%.
For the compound `Cn1c(C2CC3CCC(C2)N3CC2CCC(NC(=O)/C=C/c3ccc(Cl)c(Cl)c3)CC2)nc2ccccc21` (stereo not drawn), the inhibition was found to be 2.69%.
In the case of `CC(C)CNCc1ccc(-c2ccc(CN(C(=O)Nc3ccccc3)C3CCN(Cc4ccccc4)CC3)cc2)cc1`, the inhibition worked out at 4.94%.
The same measure, in the same setting: then `S=C(Nc1ccc2c(c1)OCCO2)NC1CCC(CN2CCC(c3c[nH]c4ccccc34)CC2)CC1` (stereo not drawn), with 4.46% and -3.36%; and `CCOc1ccc(CN(CCc2ccc3c(c2)OCO3)Cc2cc(OC)ccc2O)cc1`, with 6.07%.
Consider `CC(C)n1ncc2c(C(=O)Nc3ccc(C#N)c(Cl)c3)cc(C3CC3)nc21`, for which the inhibition was 3.4%.
In the case of `Cc1nc(-c2ccc(-c3ccc(C(=O)Nc4ccc5c(c4)C4(CCNCC4)CO5)cc3)c(C)c2)no1`, the inhibition was found to be 1.93%.
Still for that read-out and setting: then `COc1ccc2[nH]cc(C3CCN(Cc4ccc(NC(=O)c5ccc(-c6ccccc6)cc5)cc4)CC3)c2c1`, with 3.28%; and `OC(CNC12CC3CC(CC(C3)C1)C2)c1cccc(C(F)(F)F)c1` (stereo not drawn), with -0.45%.
As to `N#Cc1ccc(N(CC(=O)NCCc2ccccc2)CC2CC2)c2ccccc12`, the inhibition is 0.87%.
`CC(Cc1ccc(NC(=O)[C@@H](C)NCCc2cccc(Cl)c2)cc1)NCCc1cccc(Cl)c1` (stereo partly drawn): the inhibition was determined as 2.1%.
With `COc1cccc(C(=O)C2CC2CN2CC=C(c3c[nH]c4cccc(Br)c34)CC2)c1` (stereo not drawn), the inhibition is -0.34%.
On to `O=C(NC1CCC(CN2CCC(c3c[nH]c4ccccc34)CC2)CC1)C1(O)c2ccccc2-c2ccccc21` (stereo not drawn), for which the inhibition is 2.03%.
